# Results from ChEMBL document CHEMBL3433997, “St. Jude Leishmania screening dataset” (2016).
# Key:
# Assay type in all cases: functional
# [1] = biological target: Solute carrier family 2, facilitated glucose transporter member 1 (Homo sapiens) (UniProt P11166); experiment: ST_JUDE_LEISH: Cytotoxicity at 2uM final concentration against transgenic Leishmania Mexicana promastigotes LmGLUT1 that are glucose transport deficient and complemented with the human glucose transporter GLUT1. Activity is measured by DNA content using SYBR green in vitro
# Sequence of Solute carrier family 2, facilitated glucose transporter member 1 (Homo sapiens) (P11166 whole entry): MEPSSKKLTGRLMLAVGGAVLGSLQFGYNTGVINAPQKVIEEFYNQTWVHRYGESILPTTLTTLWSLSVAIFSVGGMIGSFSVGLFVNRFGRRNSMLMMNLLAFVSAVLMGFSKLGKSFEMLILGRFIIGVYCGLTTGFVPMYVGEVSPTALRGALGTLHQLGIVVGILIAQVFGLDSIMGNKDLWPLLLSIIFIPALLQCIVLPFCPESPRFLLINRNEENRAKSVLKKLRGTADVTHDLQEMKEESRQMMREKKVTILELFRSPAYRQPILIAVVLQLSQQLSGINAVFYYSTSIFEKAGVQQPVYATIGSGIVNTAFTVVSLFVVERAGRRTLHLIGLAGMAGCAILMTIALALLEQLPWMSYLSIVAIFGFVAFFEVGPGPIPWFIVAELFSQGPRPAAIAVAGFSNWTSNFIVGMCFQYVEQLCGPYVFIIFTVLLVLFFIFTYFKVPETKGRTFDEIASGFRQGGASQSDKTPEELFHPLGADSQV
# [2] = biological target: Hexose transporter 1 (Plasmodium falciparum) (UniProt O97467); experiment: ST_JUDE_LEISH: Cytotoxicity at 2uM final concentration against transgenic Leishmania Mexicana promastigotes LmPfHT that are glucose transport deficient and complemented with the Plasmodium falciparum hexose transporter. Activity is measured by DNA content using SYBR green in vitro
# [3] = biological target: Glucose transporter (Leishmania mexicana) (UniProt O61059); experiment: ST_JUDE_LEISH: Cytotoxicity at 2uM final concentration against transgenic Leishmania Mexicana promastigotes LmGT2 that are glucose transport deficient and complemented with the L. Mexicana glucose transporter 2. Activity is measured by DNA content using SYBR green in vitro
compound,measurement,setting,value
CCC(C)NS(=O)(=O)c1ccc2nc(Nc3ccc(C)c(Cl)c3)n(C(C)C(C)C)c2c1 (stereo not given),inhibition,[1],2.38%
same,inhibition,[2],2.08%
same,inhibition,[3],1.6%
COc1ccc(Nc2ncc(OC)c(Nc3ccccc3C(N)=O)n2)cc1N1CCN(C)CC1,inhibition,[1],17.6%
same,inhibition,[2],21.9%
same,inhibition,[3],7.83%
COc1cccc(C(=O)N2CCOC(CCN3CCC(c4ccccc4)CC3)(c3ccc(Cl)c(Cl)c3)C2)c1 (stereo not given),inhibition,[1],0.55%
same,inhibition,[2],-0.77%
same,inhibition,[3],-0.26%
CCCC(C)NC(=O)[C@H]1CNCCN1C(=O)CCCc1ccccc1 (stereo not given in full),inhibition,[1],8.59%
same,inhibition,[2],7.9%
same,inhibition,[3],3.67%
N#Cc1ccc(CNCCCCCCNCc2ccc(C#N)c3ccccc23)c2ccccc12,inhibition,[1],2.15%
same,inhibition,[2],1.12%
same,inhibition,[3],2.53%
Cc1cccc2c(C(=O)NC3CCN(Cc4ccccc4)CC3)cc(-c3cccnc3)nc12,inhibition,[1],1.6%
same,inhibition,[2],1.08%
same,inhibition,[3],-0.31%
CCN(CC)/C(=N/C(=N)Nc1ccc(Cl)c(Cl)c1)NCCCCCCN/C(=N\C(=N)Nc1ccc(Cl)c(Cl)c1)N(CC)CC,inhibition,[1],1.15%
same,inhibition,[2],-1.65%
same,inhibition,[3],-1.49%
CC12CN3CC(C)(CN(C1)C3c1cc(Br)ccc1O)C2O (stereo not given),inhibition,[1],-3.78%
same,inhibition,[2],-1.64%
same,inhibition,[3],4.22%
O=C(N[C@@H](CC1CCCCC1)C(=O)NCCN1CCCC1)c1ccc(O)c(-c2cccc(C(F)(F)F)c2)c1,inhibition,[1],-0.44%
same,inhibition,[2],-0.43%
same,inhibition,[3],0.16%
CC(C)CCn1c(Sc2ccc(C#N)c([N+](=O)[O-])c2)nnc1-c1cccc(Cl)c1,inhibition,[1],9.63%
same,inhibition,[2],9.97%
same,inhibition,[3],8.26%
O=C(Nc1nc2ccc(Cl)cc2s1)c1csnn1,inhibition,[1],-1.77%
same,inhibition,[2],-1.39%
same,inhibition,[3],-5.77%
c1cc(CN2CCCCC2)cc(OCCCNc2ccnc3ccccc23)c1,inhibition,[1],18%
same,inhibition,[2],7.87%
same,inhibition,[3],5.12%
Nc1c2c(nc3ccc(Oc4ccc(Br)cc4Br)cc13)CCCC2,inhibition,[1],81.2%
same,inhibition,[2],84.6%
same,inhibition,[3],57.4%
Clc1ccc2c(N3CCCNCC3)ccnc2c1,inhibition,[1],1.53%
same,inhibition,[2],1.07%
same,inhibition,[3],4.48%
O=C(Nc1ccsc1)Nc1cccc(-c2cccc(-c3nc4ccccc4[nH]3)c2)c1,inhibition,[1],9.79%
same,inhibition,[2],10.8%
same,inhibition,[3],4.27%
Cc1ccc(C(=O)Nc2cccc(CN3CCCN(Cc4ccc(O)cc4)CC3)c2)s1,inhibition,[1],-2.38%
same,inhibition,[2],0.41%
same,inhibition,[3],2.88%
NCC1CCCN1Cc1cccc(-c2ccc(-c3nc4cc(C(F)(F)F)ccc4[nH]3)cc2)c1 (stereo not given),inhibition,[1],0.06%
same,inhibition,[2],0.65%
same,inhibition,[3],-0.43%
CN1CCN(C(=O)CN2CCC3(CCC2=O)NC(=O)c2ccccc2O3)CC1 (stereo not given),inhibition,[1],3.76%
same,inhibition,[2],5.1%
same,inhibition,[3],3.13%
Cc1cc(F)ccc1-c1nc(NCCCN2CCCC2=O)nc2c1ccc(=O)n2-c1c(F)cccc1F,inhibition,[1],15.4%
same,inhibition,[2],12.9%
same,inhibition,[3],11.1%
NC1CCN(c2nc(NCCCc3ccc(O)cc3)nc(NCc3ccccc3-c3ccc(C(F)(F)F)cc3)n2)CC1,inhibition,[1],1.49%
same,inhibition,[2],2.87%
same,inhibition,[3],3.83%
Clc1ccccc1OCc1ccccn1,inhibition,[1],3.19%
same,inhibition,[2],2.07%
same,inhibition,[3],2.66%
CNc1nc(N/N=C/c2cc([N+](=O)[O-])c(Cl)cc2Cl)nc(Nc2cccc(C(F)(F)F)c2)n1,inhibition,[1],4.8%
same,inhibition,[2],2.41%
same,inhibition,[3],0.84%
O=[N+]([O-])c1ccc(CNCCCCCCNCc2ccc([N+](=O)[O-])c3ccccc23)c2ccccc12,inhibition,[1],2.24%
same,inhibition,[2],0.87%
same,inhibition,[3],7.99%
Nc1ccc(-c2nc3cc(C4=N[C@H]5CCCC[C@H]5N4)ccc3o2)cc1[N+](=O)[O-],inhibition,[1],3.44%
same,inhibition,[2],1.57%
same,inhibition,[3],-0.09%
COc1ccc2nccc(N3C[C@H]4C[C@@H]3CN4CCNCc3ccc4c(n3)NC(=O)CS4)c2n1,inhibition,[1],-0.98%
same,inhibition,[2],0.1%
same,inhibition,[3],-1.32%
NC(=O)c1cc2nc(Nc3ccc(F)cc3)nc(NC3CCC3)c2[nH]1,inhibition,[1],1.42%
same,inhibition,[2],1.11%
same,inhibition,[3],-0.6%
CC(CCCCC(=O)Nc1ccc(C(F)(F)F)cc1)NCC(O)c1cccc(Cl)c1 (stereo not given),inhibition,[1],1.04%
same,inhibition,[2],-0.95%
same,inhibition,[3],1.56%
Nc1nc(-c2ccc3c(Nc4ccc(F)c(Cl)c4)ccnc3c2)cs1,inhibition,[1],3.22%
same,inhibition,[2],4.08%
same,inhibition,[3],3.86%
CN=C(S)NN=C(C)c1ccccn1,inhibition,[1],2.61%
same,inhibition,[2],-4.43%
same,inhibition,[3],-1.99%
COc1ccccc1C1CCN(C2CCC(NC(=O)/C=C/c3ccc4c(c3)OC(F)(F)O4)CC2)CC1 (stereo not given),inhibition,[1],4.33%
same,inhibition,[2],4.26%
same,inhibition,[3],1.28%
COc1ccc(Cl)cc1N1CCN(CCCNC(=O)c2ccc(-c3nc4cc(Cl)c(F)cc4[nH]3)c(F)c2)CC1,inhibition,[1],6.94%
same,inhibition,[2],2.24%
same,inhibition,[3],4.99%
Cc1cccc2nc(-c3ccc(-c4ccc(CN5CCC(C(N)=O)CC5)cc4)s3)[nH]c12,inhibition,[1],10.9%
same,inhibition,[2],9.37%
same,inhibition,[3],8.95%
CNC(=O)c1cc(NCCCNCc2ccc(Cl)c(C(F)(F)F)c2)nc2ccccc12,inhibition,[1],-1.98%
same,inhibition,[2],-1.73%
same,inhibition,[3],-2.48%
CCN(CC)CCCC(C)Nc1ccnc2cc(C#N)ccc12 (stereo not given),inhibition,[1],-0.82%
same,inhibition,[2],-2.04%
same,inhibition,[3],-3.31%
COc1cccc(-c2cnc(N)c(-c3nc4ccc(C(F)(F)F)cc4[nH]3)c2)c1,inhibition,[1],4.93%
same,inhibition,[2],5.1%
same,inhibition,[3],1.42%
